From PubChem BioAssay
An excerpt weighted towards active compounds, which were near 8.1% of everything screened.
RORg inh – qHTS for inhibitors of ROR gamma transcriptional activity; Nuclear receptor ROR-gamma (Mus musculus), P51450; Potency, µM (top dose mostly 53.6 µM), usual class: inhibitors; 5.4% of 310,000 active; Drosophila S2 Gal4-RORgamma UAS-luciferase reporter, 20 h; further: nearly all actives have a fitted effect of over 60% in size
Target sequence (P51450 whole entry, looked up, the tested form may be a part): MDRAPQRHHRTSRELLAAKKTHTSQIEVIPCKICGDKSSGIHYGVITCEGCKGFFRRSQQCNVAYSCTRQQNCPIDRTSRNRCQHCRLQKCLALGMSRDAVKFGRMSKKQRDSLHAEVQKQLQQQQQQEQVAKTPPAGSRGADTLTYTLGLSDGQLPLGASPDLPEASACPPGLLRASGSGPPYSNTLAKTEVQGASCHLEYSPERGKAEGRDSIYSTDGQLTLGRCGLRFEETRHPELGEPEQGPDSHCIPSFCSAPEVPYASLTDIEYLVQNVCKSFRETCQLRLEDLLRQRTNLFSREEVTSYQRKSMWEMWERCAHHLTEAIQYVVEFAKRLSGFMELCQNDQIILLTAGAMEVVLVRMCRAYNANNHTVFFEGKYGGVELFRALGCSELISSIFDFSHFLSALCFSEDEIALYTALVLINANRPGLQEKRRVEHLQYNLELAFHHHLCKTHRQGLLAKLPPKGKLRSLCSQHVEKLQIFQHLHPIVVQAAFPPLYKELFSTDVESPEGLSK
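Drosophila S2 cells stably expressing Gal4-DBD/mouse RORγ fusion under metallothionein promoter plus UAS-luciferase; compound 1 h, then 700 uM CuSO4 induction for 20 h at ambient temperature; inhibition read as reduced luminescence.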
ClpP mod – qHTS Assay for Activators of ClpP. purified B. subtilis ClpP, FRET peptide cleavage, 20 min. 1.9% of 340,000 active. ATP-dependent Clp protease proteolytic subunit (Bacillus subtilis (strain 168)), P80244. AID 651965, 2013. Potency, µM (doses to about 57.5 µM); active means well fitted falling curve with a large enough effect; inconclusive means small, poorly fitted or top-dose-only effect; inactive means no such curve, though single readings can be large or run the other way; further: the source files actives as falling curves though it sought activators and does not explain the sign; nearly all actives have a fitted effect of over 65% in size
Target sequence (P80244 whole entry, looked up): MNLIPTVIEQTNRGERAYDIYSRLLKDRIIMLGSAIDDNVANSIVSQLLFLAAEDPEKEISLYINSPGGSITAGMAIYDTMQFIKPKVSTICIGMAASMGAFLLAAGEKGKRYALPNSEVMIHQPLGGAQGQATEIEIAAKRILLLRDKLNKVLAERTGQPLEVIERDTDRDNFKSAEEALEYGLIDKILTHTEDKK
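ClpP 10 microg/mL final, pH 8 Tris/KCl buffer with BSA, glycerol, Tween-20; compound pinned in; FRET-FV substrate; RT 20 min; Ex320/Em430; ΔFRET vs ADEP 5.8 microM, DMSO, no enzyme.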
PINK1 expr mod – A Quantitative High throughput Screen to Identify Chemical Modulators of PINK1 Expression; PINK1 immunofluorescence, high-content cytometry, 24 h; Potency, µM (doses to about 76.6 µM), most hits filed as activators; 0.2% of 410,000 active; AID 624263, 2012; active means well fitted activation curve with a large enough effect; inconclusive means small, poorly fitted or top-dose-only effect; cell line not stated here; further: nearly all actives have a fitted effect of over 65% in size
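Readout is PINK1 immunofluorescence, quantified alongside mitochondrial, cell and nuclear markers by laser-scanning microplate cytometry. Cells from a stable line were exposed to compound titrations (5 concentrations) for 24 hours, with CCCP controls.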
Sfp PPTase inh – qHTS Assay for Inhibitors of Bacillus subtilis Sfp phosphopantetheinyl transferase (PPTase); 4'-phosphopantetheinyl transferase ffp (Bacillus subtilis), Q9F4F7; Biochemical Sfp PPTase activity, qHTS; Potency, µM, actives largely listed as inhibitors; 3.5% of 310,000 active; AID 1490, 2009;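 further: the enzyme is Sfp with the accession as filed and its product quenches rhodamine fluorescence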
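After 15 min at room temperature with compound, 15 nM Sfp received 5 uM rhodamine-CoA plus 12.5 uM BHQ-2-ybbR (50 mM Hepes pH 7.6, 10 mM MgCl2). Rate came from the fluorescence difference over 30 min, ex 525/em 598 nm.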
Epigenetic derep – Quantitative High-Throughput Screen for Regulators of Epigenetic Control. 0.2% of 280,000 active. Potency, µM (doses to about 53.9 µM), actives largely listed as activators. AID 1865, 2009. murine LDR cells, GFP reporter derepression, 30 h; further: nearly all actives have a fitted effect of over 60% in size
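Reporter derepression read as number of fluorescent GFP-positive objects, 20-120 um in size, counted by laser-scanning cytometer. Mouse LDR line with an epigenetically silenced CMV-GFP locus; compound incubation 30 h, 37 C.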
VP16 counter – VP16 counterscreen qHTS for inhibitors of ROR gamma transcriptional activity; Potency, µM (titrated, usually from 53.6 µM), usual class: inhibitors; AID 2546, 2010; Drosophila S2 Gal4-VP16 UAS-luciferase, luminescence, 20 h; 3.5% of 310,000 active;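 further: Gal4-VP16 expression switched on by copper sulfate through the metallothionein promoter; nearly all actives have a fitted effect of over 50% in size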
A number is an active result; i = inactive; ? = inconclusive; nt = no result shown; [ ] = remark or other dose. Unless noted, the call rests on the fitted dose curve; in most records, active means well fitted curve in the direction sought with a large enough effect; inconclusive means small, poorly fitted or top-dose-only effect, or another doubt; inactive means no such curve, though single readings can be large; an effect the other way counts as inactive or inconclusive.

SMILES	RORg inh	ClpP mod	PINK1 expr mod	Sfp PPTase inh	Epigenetic derep	VP16 counter
CC(C)Oc1ccc(CNC(=O)c2cccc(NC(=O)N3CCSc4ncccc43)c2)cc1	nt	?	i	nt	i	nt
Cc1nc(CC(=O)Nc2cc(Cl)ccc2C)cs1	nt	i	i	nt	i	nt
C=CSc1sc(Cl)c(N(CC)CC)c1[N+](=O)[O-]	i	nt	i	13µM	i	i
CC1=CCC2C(=O)N(c3nc4ccccc4n3C)C(=O)C2C1 (stereo unspecified)	3.5µM	i	i	i	i	?
Cc1ccc(-c2nc3c4ccccc4n(CC(=O)N4CCN(c5ccc(F)cc5)CC4)c(=O)n3n2)cc1	nt	i	i	nt	i	nt
COc1ccccc1NS(=O)(=O)c1cc(NC(=O)C2CCC2)ccc1N1CCCCC1	i	i	i	8.91µM	i	i
CC(C)(C)c1ccc(C(=O)CCCSC2=C(C#N)C(c3ccco3)C3=C(CCCC3=O)N2)cc1 (stereo unspecified)	i	i	i	50µM	i	i
O=c1c2ccccc2nc(/C=C/c2ccc([N+](=O)[O-])o2)n1CCCO	8.9µM	i	i	i	?	7.1µM
CC(C)CCn1c(=O)c2sccc2n2c(CCCC(=O)Nc3ccc(F)c(Cl)c3)nnc12	nt	i	i	nt	i	nt
CN(CC(=O)Nc1ccccc1C(F)(F)F)C(=O)CCc1nc2ccccc2c(=O)[nH]1	nt	i	i	nt	nt	nt
Cc1ccc(-n2c(C)c([N+](=O)[O-])c3ccc(O)cc32)cc1	i	nt	nt	18µM	i	i
Cc1ccc(/C=N/Nc2ccc(Cl)nn2)cc1	?	i	i	i	i	i
CCN(CC)CCN1CNC(=S)N(c2ccccc2OC)C1	i	nt	i	i	i	i
O=c1[nH]c(CN2CCN(c3ccccc3)CC2)nc2scc(-c3ccccc3)c12	?	?	i	i	?	i
CCOC(=O)CNC(=O)O[C@H]1C(=O)c2cc(OC)ccc2O[C@@H]1c1ccc(OC)c(Br)c1	i	nt	nt	i	i	i
CCC1=NN(C(=O)C(=O)Nc2ccc(OC)cc2)C(O)(C(F)(F)F)C1 (stereo unspecified)	?	i	i	i	i	i
COC(=O)N1C(=O)[C@@](c2ccccc2)(C(C)C)N1C(=O)OC	10µM	i	i	i	nt	i
Cc1nnc(N/N=C/c2cccc(OCc3ccc(Cl)c(Cl)c3)c2)n1N	?	i	i	71µM	i	?
CCN(CC)c1ccc(NC2=C(Cl)C(=O)c3ccccc3C2=O)cc1	?	i	i	?	i	11µM
CCOC(=O)c1ccccc1NC(=O)c1cc2c(s1)-c1ccccc1SC2	nt	i	i	nt	i	nt
O=C(Nc1ccc(N2CCOCC2)c(Cl)c1)c1ccc([N+](=O)[O-])o1	i	i	i	i	i	?
CNC(=S)N/N=C/c1cc(Br)c(OCc2ccncc2)c(OC)c1	i[1.91 µM]	i	i	i	nt	?
Cc1ccc(/C=C/c2nc3ccccc3c(=O)[nH]2)cc1	2.5µM	?	i	i	i	?
COc1ccc(OC)c(-n2c(=S)[nH]c3cc(C(=O)N(C)Cc4ccccc4)ccc3c2=O)c1	13µM	i	i	i	i	?
O=C1c2ccccc2C(=O)N1CCCCN(C(=O)c1ccc(Cl)s1)c1ccc(Cl)cc1	8.9µM	i	i	i	i	5µM
SMILES	RORg inh	ClpP mod	PINK1 expr mod	Sfp PPTase inh	Epigenetic derep	VP16 counter
CCOc1ccc2c(c1)C(C)=CC(C)(C)N2C(=O)Nc1ccccc1F	i	28µM	i	35µM	i	i
Cc1ccc(OCC(=O)N(Cc2ccc(N(C)C)cc2)C2CCS(=O)(=O)C2)cc1 (stereo unspecified)	i	i	i	i	i	i
CC1CCc2c(sc3nn[nH]c(=O)c23)C1 (stereo unspecified)	i	i	i	?	i	i
CC(C)CN(C(=O)CCC(=O)OCC(=O)N(C)c1ccccc1)c1c(N)n(CC(C)C)c(=O)[nH]c1=O	nt	28µM	i	nt	nt	nt
CN(c1ccccc1)S(=O)(=O)c1cccc(NC(=O)Cn2cnc3c2c(=O)n(C)c(=O)n3C)c1	?	i	i	i	i	i
CCOC(=O)c1ccc(NC(=S)Nc2ccccn2)cc1	3.2µM	i	i	i	i	i[0.365 µM]
CCCCn1cc(S(=O)(=O)c2ccc(CC)cc2)c(=O)c2cc(F)c(N3CCCC(C)C3)cc21 (stereo unspecified)	nt	16µM	i	nt	i	nt
COc1ccc(-c2ccnc3nc(N4CCOCC4)nn23)cc1	i	16µM	i	i	i	i
C/C(=N\NC(=O)c1cc(-c2cccc(OC(C)C)c2)nc2ccccc12)c1cccnc1	i	i	i	i	nt	?
CSc1nc(-c2ccco2)cc(C(F)(F)F)c1C#N	i	i	i	i	i	i
O=[N+]([O-])c1ccc(C=Nc2cccc3ccccc23)s1	?	nt	i	i	?	?
C=C(C)C1Cc2c(C)nn(-c3cccc4cccnc34)c2C1 (stereo unspecified)	14µM	i	i	i	i	i
Oc1ccc(/C=N/Nc2nc(N3CCCCCC3)nc(N3CCCCCC3)n2)c(O)c1	16µM	nt	i	i	?	?
CCOc1ccccc1-c1cc(-c2ccccc2)nc2c1c(=O)n(C)c(=O)n2C	i	32µM	i	i	i	i
COc1ccc2c(c1)Cc1sc(NC(=O)c3cccs3)nc1-2	7.94µM	i	i	25.1µM	i	?
c1cc(CNc2ccc(N3CCOCC3)cc2)ccn1	?	32µM	i	50µM	i	i
Cc1cc(S(=O)(=O)Nc2ccc3oc4c(c3c2)CCCC4)ccc1Cl	nt	i	i	nt	i	nt
CCC1CN(CCNC(=O)c2ccnc(Cl)c2)Cc2cc(OC)ccc2O1 (stereo unspecified)	nt	nt	i	nt	nt	nt
CCc1ccccc1NC(=O)C1C2C=CC(O2)C1C(=O)O (stereo unspecified)	i	nt	i	i	nt	i
CC(O)(COc1ccccc1)c1ccc2c(c1)CN(Cc1cccn1-c1ccccn1)CCO2 (stereo unspecified)	nt	nt	i	nt	nt	nt
O=C(N/N=C/C(Br)=C/c1ccccc1)c1ccc([N+](=O)[O-])cc1	13µM	i	i	i	nt	i
Cc1ccc(CSC2=Nc3ccccc3C3=NC(=O)CN23)cc1	?	i	i	i	i	i
Cc1[nH]n(-c2ccccc2)c(=O)c1/C=N/N(c1ccccc1)c1ccccc1	5.6µM	nt	i	i	i	?
CCCCn1c(NS(=O)(=O)c2ccccc2)c(S(=O)(=O)c2ccc(C)cc2)c2nc3ccccc3nc21	i	16µM	?	i	i	i
Cc1cccc(C(=O)Nc2cccc(C(=O)OCc3cc(=O)n4ccsc4n3)c2)c1	nt	i	i	nt	i	nt
CCOC(=O)c1cc(C(=O)OCC)c(=O)[nH]c1C	i	?	i	?	i	i
